# Laboratory results published in PubChem BioAssay (NCI).
# Compounds without any hit were thinned out: in the full panel of roughly 83,000, 20% have a hit.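 Growth was measured after 48 h exposure to one concentration of compound in 96-well plates. Values under 10 count as active.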 The source made the active and inactive calls.
# System: MDA-MB-468 breast
# Assay: NCI-60 one-dose screen, 48 h (100 = growth as untreated, 0 = no growth, -100 = all killed)
# Settings: 10 µM unless noted
row,SMILES,growth
1,COc1ccc(S(=O)(=O)NCCCNc2nccc(-c3c(-c4ccc(F)cc4)nc4sccn34)n2)cc1,61.2% (inactive)
2,O=C1C2C(C(=O)N1CC[Se][Se]CCN1C(=O)C3C(C1=O)[C@H]1C=C[C@@H]3C1)[C@H]1C=C[C@@H]2C1 (some centres not stated),-12.6% (active)
3,O=c1[nH]c(=O)n(C2C[C@@H](O)[C@@H](CO)O2)cc1F (some centres not stated),-3.59% (active)
4,COc1cc2nc(Cl)nc(Nc3cccc(C4=Nc5c(N)nc(N)nc5NC(c5ccc(Br)cc5)C4)c3)c2cc1OC (configuration not stated),90.3% (inactive)
5,CCOc1ccc(Br)cc1/C=C(\C#N)c1ccc([N+](=O)[O-])cc1,51.7% (inactive)
6,COc1cccc(Nc2ncnc3cc(NC(=O)CCl)ccc23)c1,-56% (active)
7,CCC(=O)Oc1cc(Cl)c(Cl)cc1Cl,113% (inactive)
8,Cc1ccc2[nH]cc(-c3nc(-c4cn(C)c5ncccc45)cs3)c2c1,-0.335% (active)
9,O=c1c2c(=NCCCN3CCCC3)cc3c(=O)n(CCCN4CCCC4)c(=O)c4c(NCCCN5CCCC5)cc(c(O)n1CCCN1CCCC1)c2c4-3,-62.2% (active)
10,OCc1ccc(N2CCc3cccc(F)c3C2)cc1Cl,-49.9% [0.1 µM] (active)
11,Cc1ccc(S(N)(=O)=O)cc1Cl,111% (inactive)
12,O=[N+]([O-])c1ccc(-c2nnc(SCc3ccc(O)c4ncccc34)o2)cc1,16.2% (inactive)
13,Cc1[nH]c(C(=O)Nc2ccc(C(=O)N3CCN(c4cc5c(cc4F)c(=O)c(C(=O)O)cn5C4CC4)CC3)cc2OC(C)C)c(Cl)c1Cl,85.9% (inactive)
14,COc1ccc(OC)c(/C=C2\Oc3cc(OCCN4CCC(Cc5ccccc5)CC4)ccc3C2=O)c1,64.8% (inactive)
15,Cc1nn(-c2ccccc2)c(Cl)c1/C=N\N=c1/sc2ccccc2n1C,113% (inactive)
16,CN1C(=O)N(C)C2Nn3c(s/c(=C\c4ccccc4)c3=O)=NC21 (configuration not stated),95.4% (inactive)
17,O=C1C=CC2(NN=C(c3ccccc3)N2c2cccc(Cl)c2)c2cccc(O)c21 (configuration not stated),76.1% (inactive)
18,Cc1cc(SCc2ccccc2)nc(N)n1,110% (inactive)
19,CCCCCCCCCCCC(=O)NC(C)(C)C(=O)N1CCCC1C(=O)NC(C)(C)C(=O)NC(C)(C)C(=O)N1CCCC1C(=O)NC(C)(C)C(=O)NC(C)(C)C(=O)N1CCCC1C(=O)NC(C)C(=O)NCCC(=O)NC(C)C(=O)NC(C)(C)C(=O)NC(C)(C)C(=O)NC(C)(C)C(=O)NCCC(=O)NC(C)(C)C(=O)NC(C)(C)C(=O)NC(C)(C)C(=O)NC(C)C(=O)NCCC(=O)O (configuration not stated),-88.5% (active)

row,SMILES,growth
1,COc1ccc(/C=C2\COc3ccc(O)cc3C2=O)c(OC)c1OC,48.8% (inactive)
2,NCCn1cc(-c2nc(-c3c[nH]c4ncccc34)cs2)c2ccccc21,40.5% (inactive)
3,CCOC(=O)C#Cc1c(C(=O)OCC)nnn1Cc1ccc([N+](=O)[O-])cc1,-19.6% (active)
4,N#CN1CCC[C@H]1C(=O)N1CCc2c(-c3[nH]nc4ncccc34)cccc21,-19% (active)
5,Cc1ccc2c(n1)C(=O)C(Oc1ccc(Br)cc1)=CC2=O,91.3% (inactive)
6,CC(C)(C)c1ccc(O)c(-c2ccccc2)c1,140% (inactive)
7,O=C1NCC2CCCC1C2 (configuration not stated),105% (inactive)
8,COc1ccc(F)c(F)c1C(=O)c1cnc(NC2CCN(S(C)(=O)=O)CC2)nc1N,-59.4% (active)
9,O=C(NC1CCN(Cc2ccccc2)CC1)c1cc(-c2ccncc2)nc2ccc(Cl)cc12,12.8% (inactive)
10,COC(CCCl)c1ccc(Cl)cc1 (configuration not stated),102% (inactive)
11,CCN(CC)CCSCCCNc1c2ccc(Cl)cc2nc2ccc(OC)cc12,-50.2% (active)
12,CNC(=O)CN1CCC(Oc2cc3c(Nc4cccc(Cl)c4F)ncnc3cc2OC)CC1,-22.9% (active)
13,Cn1cc(-c2ccc3c(c2)ncn3-c2ccc(CC(=O)Nc3cc(C(C)(C)C)on3)cc2)cn1,35.5% (inactive)
14,COC(=O)C(=[N+]=[N-])C(=O)c1ccc([N+](=O)[O-])o1,81.7% (inactive)
15,COc1ccc(C2=NN(C=O)C(c3cccc(Nc4ccnc5cc(Cl)ccc45)c3)C2)cc1 (configuration not stated),-3.92% (active)
16,CCCCSc1cc(C)nc(N)n1,95.8% (inactive)
17,COc1ccc(NC(=O)CSc2nc3ccc(Cl)cc3c(=O)n2-c2ccccc2C(F)(F)F)c(OC)c1OC,79.6% (inactive)
18,COc1cccc(N2CCN(CC(=O)N3CCN(c4nnc(-c5ccc(Cl)cc5)c(-c5ccc(Cl)cc5)n4)CC3)CC2)c1,76.5% (inactive)
